Measurements taken from PubChem BioAssay AID489018 (Southern Research Specialized Biocontainment Screening …, 2010).
Screen size: about 2,300 compounds; about 350 (15%) were called active. How the calls were made is not given here. These entries were drawn from the full list. Entries with a potency or affinity are not part of this list.

assay: HepG2 cell cytotoxicity, dose response, cytotoxicity control for non-replicating M. tuberculosis project (AID 489018); details: series mostly up to 20 µM;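 further: HepG2 human liver cells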

Structure (SMILES)	outcome
CC(C)Cn1c([N+](=O)[O-])nc2c1c(=O)[nH]c(=O)n2C	inactive
CN1CCC(O)(c2cccs2)C(C(=O)c2cccs2)C1 (configuration not stated)	inactive
COc1ccc(C(C#N)=C2C=CC(=NO)C=C2)cc1	inactive
CC/C(=C\C=C\[C@@H]1C=C[C@@H]2CCC[C@H]2[C@@H]1C(=O)c1ccc[nH]1)[C@@H]1O[C@@H]([C@@H](C)C(=O)O)CC[C@@H]1C	inactive
CCOc1cc(-c2sc(Nc3cc(C)ccc3OC)n[n+]2-c2ccccc2)ccc1OC	inactive
O=C(COc1ccc(Br)cc1)Nc1ccc([N+](=O)[O-])cn1	inactive
CC(=O)Nc1ccc(NC(=O)c2cc([N+](=O)[O-])cc([N+](=O)[O-])c2)cc1	inactive
O=C1/C(=C/C=C/c2ccccc2)Oc2c1ccc(O)c2CN1CCN(CCO)CC1	inactive
CCCOc1ccc(C(=O)NNC(=S)NC(=O)c2cccs2)cc1	inactive
CC(Oc1ccc2ccccc2c1)C(=O)NNC(=S)NC(=O)c1ccco1 (configuration not stated)	inactive
CCCOC(=O)c1ccc(NC(=O)c2ccc(Br)o2)cc1	inactive
Cc1cc(C)nc(-n2nc(C)cc2Nc2ccccc2)n1	inactive
CCCc1cc(=O)n2[nH]c(C)c(-c3ccccc3)c2n1	inactive
Clc1cccc(-c2ccc(CNCc3ccccn3)o2)c1	inactive
COc1cc(N=c2ssnc2Cl)cc(OC)c1OC	inactive
CCN(CC)c1ccc(-c2sc(Nc3ccccc3)n[n+]2-c2ccc(F)cc2)cc1	inactive
Cc1nn(-c2ccccc2)nc1C(=O)c1c(C)[nH]n(-c2ccccc2)c1=O	inactive
O=C(Nc1ncc(Cc2ccccc2Cl)s1)C1=NCCN1	inactive
O=C(NC1CCCCC1)c1nc2c(nnn2Cc2ccccc2Cl)c(=O)[nH]1	inactive
CCOC(=O)N1CCC(N2CCCC(C(=O)c3ccc4cc(OC)ccc4c3)C2)CC1 (configuration not stated)	inactive
CNC(C)C#Cc1ccc2oc3cc(C)c(C)cc3c(=O)c2c1 (configuration not stated)	inactive
CCCCOC(=O)c1ccc(NC(=O)c2nn(C)cc2Br)cc1	inactive
O=S1(=O)N=C(N/N=C/C=C/c2ccccc2)c2ccccc21	inactive
Cc1ccc(/C=C2\SC(=S)N(C3CCS(=O)(=O)C3)C2=O)o1 (configuration not stated)	inactive

Structure (SMILES)	outcome
CC(C)c1nnc(NC(=O)c2c(O)c3cccc4c3n(c2=O)CCC4)s1	inactive
O=C(NNC(=O)c1ccccc1F)c1ccc(-c2ccc(Cl)cc2)o1	inactive
COC(=O)c1cn(NC(=O)c2cnccn2)c(=O)c2ccccc12	inactive
CCOC(=O)c1cc(-c2c(Cl)cccc2Cl)no1	inactive
Cn1cnc([N+](=O)[O-])c1Sc1ccc([N+](=O)[O-])cc1	inactive
Fc1ccc(-c2ccc(CNCc3ccccn3)o2)cc1Cl	inactive
Clc1ccc(-c2ccc(CNCc3ccccn3)o2)cc1	inactive
CCOC(=O)c1cc(COc2cc(Cl)cc(Cl)c2)on1	inactive
Cc1cccc(OCC(=O)NNC(=O)c2cc3ccccc3oc2=O)c1	inactive
O=C(COc1ccc2ccccc2c1)N/N=C/c1ccccn1	inactive
Cc1cc(C)n2[nH]c(=O)c(N=Nc3cccc(Cl)c3)c2n1	inactive
CN=C1S/C(=C\c2ccc(OCC(=O)OC)c(OC)c2)C(=O)N1C	inactive
COc1cccc(OCCNC(=O)c2cc([N+](=O)[O-])cc([N+](=O)[O-])c2)c1	inactive
Cc1n[nH]c(C)c1CCOc1ccc(C(C)C)cc1	inactive
CC(C)c1ccc(OCC(=O)NNC(=O)c2cnccn2)cc1	inactive
O=C(COC(=O)c1ccc(O)cc1O)c1ccc2c(c1)OCO2	inactive
O=C1Nc2ccccc2/C1=C/C(=O)c1cccs1	inactive
O=C(NN=C(Cc1ccccc1)Cc1ccccc1)c1ccncc1	inactive
CCCCCn1c(=O)c2ccccc2n2c(CCl)nnc12	inactive
CC(C)(C)Nc1nc(NC(C)(C)C)nc(-n2ccnc2)n1	inactive
CN1/C(=C\C(=O)COC(=O)C2COc3ccccc3O2)C(C)(C)c2ccccc21 (configuration not stated)	inactive
Cc1cccc(-c2nnc3sc(-c4ccccc4C)nn23)c1	inactive
Cc1cc(C)cc(OC(=O)CCN2C(=O)c3ccccc3C2=O)c1	inactive
COc1ccc(/C=N/Nc2cc(C)nc(-n3nc(C)cc3C)n2)c(OC)c1	inactive

Structure (SMILES)	outcome
CCOc1ccc(Nc2cc(C)nc(-n3nc(C)cc3C)n2)cc1	inactive
Cc1cc(N2CCN(c3ccccc3)CC2)nc(-n2nc(C)cc2C)n1	inactive
Cc1cc(N2CCC(C)CC2)nc(-n2nc(C)cc2C)n1	inactive
Cc1ccc(NC(=O)ON=C2CCCC2)cc1	inactive
Cc1cc(NC(=O)C2CCCCC2)n(-c2nc3ccccc3[nH]2)n1	inactive
O=C(OCn1nnc2ccccc2c1=O)c1cccs1	inactive
COc1cc(/C=N/NC(=O)c2ccncc2)ccc1OC(=O)c1cccc(F)c1	inactive
O=C(NCCCN1CCOCC1)c1c(O)c2cc(Br)cc(Br)c2[nH]c1=O	inactive
CC(C)Cc1nnc(NC(=O)CCS(=O)(=O)c2ccc(Cl)cc2)s1	inactive
C=CCNc1nnc(Sc2ncccc2[N+](=O)[O-])s1	inactive
Cc1cccc(OC(=O)c2sc3ncn(C)c(=O)c3c2C)c1	inactive
COc1cccc(N2C(=O)NC(=O)/C(=C/c3ccc([N+](=O)[O-])s3)C2=O)c1	inactive
CCCc1nnc(NC(=O)c2cc3ccccc3oc2=O)s1	inactive
CCc1ccc(OCC(=O)Nc2ccncc2)c(Br)c1	inactive
Cc1ccccc1C(=O)Nc1nnc(-c2ccco2)o1	inactive
O=C(Nc1nnc(C2=COCCO2)o1)c1ccc(Cc2ccccc2)cc1	inactive
Cc1ccsc1C(=O)OCC(=O)Nc1nnc(-c2ccccc2)o1	inactive
CCOc1ccc(C(=O)Nc2nnc(C3=COCCO3)o2)cc1	inactive
O=C(CCS(=O)(=O)c1ccccc1)Nc1nnc(-c2ccco2)o1	inactive
CC(C)(C)c1ccc(C(=O)Nc2nnc(C3=COCCO3)o2)cc1	inactive
Cc1cc(C(=O)COc2cccc3cccnc23)c(C)n1C	inactive
CN(O)/C=c1/ccc2c(n1)C(=O)C=CC=2	inactive
Cc1ccc(-c2cc(C(F)F)nc(S(C)(=O)=O)n2)cc1	inactive
CN1C(=O)NC(=O)/C(=C/c2ccc([N+](=O)[O-])s2)C1=O	inactive
